FUS suppressor: rescues growth of FUS-expressing yeast; S. cerevisiae FUS-expressing, growth rescue, OD600, 24 h; Potency, µM (titrated, usually from 76.6 µM), most hits filed as activators; hit rate 0.24% among 390,000; AID 1347120; further: nearly all actives have a fitted effect of over 55% in size
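Yeast FUS proteinopathy model; galactose-induced FUS (2%), starting OD 0.005. Cpds in dilution series, 24hr, 30C, 99% humidity. Abs 600 nm growth. Pos ctrl CP55940 (top 92uM final); neg ctrl DMSO.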
aSyn yeast inh: alpha-synuclein toxicity inhibition in yeast; hit rate 0.14% among 370,000; Potency, µM (series often up to 46.1 µM), actives largely listed as activators; Yeast expressing alpha-synuclein, growth rescue, BacTiter-Glo, 24 h; further: nearly all actives have a fitted effect of over 65% in size
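Screening used galactose-induced yeast with toxic alpha-synuclein levels, exposed to compound for 24 hr at 30 deg C. Cell growth, read with BacTiter-Glo luminescence, gave the measured signal.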
TDP43 rescue: TDP-43 toxicity inhibition in yeast. TDP-43 expressing yeast growth rescue, BacTiter-Glo, 24 h. Potency, µM (titrated, usually from 46.1 µM), usual class: activators. hit rate 1.8% among 410,000; further: nearly all actives have a fitted effect of over 50% in size
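Readout is BacTiter-Glo luminescence of cell growth, so inhibitors register as activators. TDP-43-expressing yeast at OD600=0.02 in galactose medium, after raffinose pregrowth to mid-log, were incubated with compound for 24 hr at 30 deg C.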
A-T KAP1 phos: potential ataxia-telangiectasia treatments restoring KAP-1 phosphorylation; F2112 A-T fibroblasts, KAP-1 phosphorylation AlphaLISA; neocarzinostatin DNA damage 30 min before lysis; Potency, µM (doses to about 57.5 µM), most hits filed as activators; hit rate 0.19% among 320,000; AID 485349; further: nearly all actives have a fitted effect of over 45% in size
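hTERT-immortalized A-T patient fibroblasts (F2112), 500 cells/well in OPTI-MEM, 1% FBS, got compounds for 60 min, then NCS for 30 min at 37C. Lysates were then assayed for phospho-KAP-1 by AlphaLISA (anti-pKAP1 donor, anti-KAP1 acceptor beads), 6 hr at 25C.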
Mito fusion yeast: mitochondrial division inhibition or fusion activation; S. cerevisiae fusion-defective mutant growth rescue, CellTiterGlo 48 h; Potency, µM (doses to about 46.1 µM), most hits filed as activators; hit rate 0.23% among 320,000; AID 485298; further: nearly all actives have a fitted effect of over 45% in size
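Yeast fusion mutant, YPEG (non-fermentable carbon), compound, 48 h at 37C non-permissive; CellTiterGlo added, 10 min RT, luminescence read. Rescued growth = division inhibition.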
Abeta rescue: A-beta toxicity reversal in yeast; yeast expressing A-beta42, growth rescue, OD600, 48 h; response scale: 0% DMSO, 100% iron-clioquinol control; Potency, µM (highest dose often 46.1 µM), usual class: activators; hit rate 0.063% among 410,000; AID 1347071; further: nearly all actives have a fitted effect of over 55% in size
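Yeast A-beta toxicity model in growth medium with pinned compounds, 48 h at 30 C; growth read as absorbance at 600 nm. Normalized to FeCl3/clioquinol equimolar mix (positive) and DMSO (negative).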
Numbers stand for hits; [ ] = another dose, or the depositor's remark. Shown are actives, neighbours in structure and some others; about 2.4% of the full set was active somewhere. The call rests on the fitted dose curve; in most records, active means well fitted curve in the direction sought with a large enough effect; inconclusive means small, poorly fitted or top-dose-only effect, or another doubt; inactive means no such curve, though single readings can be large; an effect the other way counts as inactive or inconclusive.

What do the screens show for `O=C(CSCc1ccccc1Cl)N1CCN(c2ccc(Cl)cc2)CC1`?
FUS suppressor: inconclusive; TDP43 rescue: 15.8µM; Abeta rescue: inactive

Results for Cc1cccc(Nc2nc(-c3ccc(F)c(C)c3)cs2)n1 ?
FUS suppressor: inactive; aSyn yeast inh: inactive; TDP43 rescue: 14.1µM; A-T KAP1 phos: inconclusive; Mito fusion yeast: inconclusive; Abeta rescue: inconclusive

Results for Nc1nc(-c2ccc(Br)s2)c(Br)s1 ?
FUS suppressor: inactive; aSyn yeast inh: inactive; TDP43 rescue: 11.2µM; A-T KAP1 phos: inactive; Mito fusion yeast: inactive; Abeta rescue: inactive

How did Cc1cc(=O)n(CC(=O)N2CCN(c3ccccc3F)CC2)c2c1c(C)nn2C do in these assays?
FUS suppressor: inactive; TDP43 rescue: inconclusive; Abeta rescue: inactive

Results for Cc1ccc(S(=O)(=O)c2cn(CC(=O)Nc3ccc4c(c3)OCO4)c3ccc(C)cc3c2=O)cc1 ?
FUS suppressor: inactive; TDP43 rescue: inactive; Abeta rescue: inactive

How did C/C(=N\Nc1cc(-c2ccccc2)nc(-c2ccccc2)n1)c1ccc(O)c(C)c1 do in these assays?
FUS suppressor: inactive; aSyn yeast inh: inactive; TDP43 rescue: 15.8µM; Mito fusion yeast: inactive; Abeta rescue: inactive

Results for Cc1onc(-c2c(F)cccc2Cl)c1C(=O)c1ccccc1 ?
FUS suppressor: inactive; aSyn yeast inh: inactive; TDP43 rescue: inactive; A-T KAP1 phos: inactive; Mito fusion yeast: inactive; Abeta rescue: inconclusive

Results for CCOC(=O)Cc1c(-c2cccc(Cl)c2)nc2c3ccccc3ccn12 ?
FUS suppressor: inactive; aSyn yeast inh: inactive; TDP43 rescue: 12.6µM; Abeta rescue: inactive

What do the screens show for `CCCCOC(=O)c1ccc(NC(=O)c2c(Cl)ccc(Cl)c2OC)cc1`?
FUS suppressor: inactive; aSyn yeast inh: inactive; TDP43 rescue: inactive; A-T KAP1 phos: inactive; Mito fusion yeast: 15.8µM; Abeta rescue: inactive

Results for Fc1ccccc1-c1n[nH]c(=S)n1N=Cc1ccc(OCc2ccccc2)cc1 ?
FUS suppressor: inactive

What do the screens show for `Cc1cccc(C(=O)O/N=C(\c2ccccc2)c2cccnc2)c1`?
FUS suppressor: inactive; aSyn yeast inh: inactive; TDP43 rescue: 13µM; A-T KAP1 phos: inactive; Mito fusion yeast: inactive; Abeta rescue: inactive

Results for Nc1ccccc1SCc1csc(-c2ccc(Cl)cc2)n1 ?
FUS suppressor: inactive; aSyn yeast inh: inactive; TDP43 rescue: 13µM; A-T KAP1 phos: inactive; Mito fusion yeast: inactive; Abeta rescue: inactive

Results for COC(=O)c1ccc(CSc2nnc(Nc3ccccc3OC)s2)o1 ?
FUS suppressor: inactive; aSyn yeast inh: inactive; TDP43 rescue: 18µM; A-T KAP1 phos: inactive; Mito fusion yeast: inactive; Abeta rescue: inactive

Results for CC(=O)Nc1ccc(NC2=C(Cl)C(=O)c3ccccc3C2=O)cc1 ?
FUS suppressor: inactive; aSyn yeast inh: inactive; TDP43 rescue: inactive; A-T KAP1 phos: 3.2µM; Mito fusion yeast: inactive; Abeta rescue: inactive

What do the screens show for `CCCCC(=O)NC(=S)Nc1cc([N+](=O)[O-])ccc1OC`?
FUS suppressor: inactive; aSyn yeast inh: inactive; TDP43 rescue: 7.08µM; A-T KAP1 phos: inactive; Mito fusion yeast: inactive; Abeta rescue: inactive

Results for C=CCn1c(SCc2ccc(C#N)cc2)nnc1-c1ccco1 ?
FUS suppressor: inactive

Results for Cc1cc(SCC(=O)N2CCN(C(=O)c3ccco3)CC2)c(C)cc1Br ?
FUS suppressor: inactive; aSyn yeast inh: inactive[1.84 µM]; TDP43 rescue: 25.1µM; A-T KAP1 phos: inactive; Mito fusion yeast: inactive; Abeta rescue: inactive

What do the screens show for `COC(=O)C[C@H]1CC[C@H]2[C@H](COc3ccc(NC(=O)Nc4ccccc4F)cc3C(=O)N2C)O1`?
FUS suppressor: inactive

What do the screens show for `CCOC(=O)c1cc(-c2ccc(OC)c(S(=O)(=O)NC3CCCCC3)c2)on1`?
FUS suppressor: inactive; TDP43 rescue: inactive; Abeta rescue: inactive

Results for O=C(c1ccc(-c2ccc(Cl)cc2Cl)o1)N1CCOCC1 ?
FUS suppressor: inactive; aSyn yeast inh: inactive; TDP43 rescue: 18µM; A-T KAP1 phos: inactive; Mito fusion yeast: inactive; Abeta rescue: inactive

Results for Cc1ccc(CNC(=O)c2ccc(-c3nc(CS(=O)(=O)c4ccc(C)cc4)c(C)o3)cc2)cc1 ?
FUS suppressor: inactive; TDP43 rescue: inactive; Abeta rescue: inactive

How did COc1ccc(CNS(=O)(=O)c2cc(C(=O)Nc3cc(Cl)cc(Cl)c3)ccc2F)cc1 do in these assays?
FUS suppressor: inactive; TDP43 rescue: 14.1µM; Abeta rescue: inactive

What do the screens show for `O=C1CCC[C@H]2C[C@H](NCc3ccc(Br)cc3)CC[C@]23CCCN13`?
FUS suppressor: inactive

What do the screens show for `COc1ccccc1C(=O)c1c(C)c(CCC#N)n2ccccc12`?
FUS suppressor: inactive; aSyn yeast inh: inactive; TDP43 rescue: inactive; A-T KAP1 phos: inactive; Mito fusion yeast: inconclusive; Abeta rescue: inactive

How did CCc1cnc2c(c1SCc1cc(OC)cc(OC)c1)c(=O)n(C)c(=O)n2C do in these assays?
FUS suppressor: inactive; TDP43 rescue: inactive; Abeta rescue: inactive

What do the screens show for `COc1cc2nc(N3CCOCC3)nc(NC3CC3)c2cc1OC`?
aSyn yeast inh: inactive

Results for CCSc1cc(C)nc2ncnn12 ?
FUS suppressor: inactive; aSyn yeast inh: inactive; TDP43 rescue: inactive; Mito fusion yeast: inactive; Abeta rescue: inactive

Results for C/C(=N\Nc1cc(C)nc(-c2ccccc2O)n1)c1ccccc1 ?
FUS suppressor: inactive; aSyn yeast inh: inactive; TDP43 rescue: 10µM; A-T KAP1 phos: inactive; Mito fusion yeast: inactive; Abeta rescue: inactive

Results for Cc1cc(C(Br)(Br)Br)nc2ccccc12 ?
aSyn yeast inh: inactive

Results for Cc1ccc(S(=O)(=O)N2CCN(C(=O)c3ccc(COc4ccccc4)o3)CC2)cc1 ?
FUS suppressor: inactive; aSyn yeast inh: inactive; TDP43 rescue: inactive; A-T KAP1 phos: inactive; Mito fusion yeast: inactive; Abeta rescue: inactive

How did Cn1nc(-c2ccccc2)c(C(=O)Nc2ccc(C(F)(F)F)cc2)c1Cl do in these assays?
FUS suppressor: inactive; aSyn yeast inh: inactive; TDP43 rescue: inactive; A-T KAP1 phos: inactive; Mito fusion yeast: inactive; Abeta rescue: inactive

What do the screens show for `COc1cc(Cl)c(C)cc1NC(=O)CCc1c(C)nc2c3cccnc3nn2c1C`?
FUS suppressor: inactive; TDP43 rescue: inactive; Abeta rescue: inactive

Results for O=C(NCc1cccc(Cl)c1)c1cc2ccc3cccnc3c2[nH]1 ?
FUS suppressor: inactive; TDP43 rescue: inactive; Abeta rescue: inactive

Results for O=C(COC(=O)/C=C/c1cccc(C(F)(F)F)c1)NC1CCCCCC1 ?
FUS suppressor: inactive; aSyn yeast inh: inactive; TDP43 rescue: inactive; A-T KAP1 phos: inactive; Mito fusion yeast: inactive; Abeta rescue: inactive

Screens from PubChem.
